Test results: the supplement of paper PMC10338343
± gives the standard deviation.

Tested on: MILI (PIWIL2) piRISC loaded with L1MC piRNA (26 nt)
Experiment: pre-steady-state target cleavage rate (min^-1); guide: L1MC piRNA 5'p-UAACUAAAUACUAUGCAAGCUGUAGG; MIWI and MILI are mouse PIWI proteins and EfPiwi is from a freshwater sponge; tags in brackets are library labels; higher = faster piRNA-guided slicing of the target
Settings: auxiliary factor: 500 nM mouse GTSF1
How it was run: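 For Cleave-'n-Seq, a transcribed, DNA-blocked target RNA library […] met 1 nM active affinity-purified piRISC with one synthetic guide at 33 °C for 0–8 or 0–960 min in HEPES–potassium acetate buffer, with or without 500 nM GTSF1 partner protein. Uncleaved targets were sequenced and normalised to depth and weakly complementary targets, with three trials pooled and k3 capped at 0.0001 min^-1. A burst-and-steady-state fit supplied the pre-steady-state cleavage rate.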
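Note: 1 nM active piRISC with 0.1 nM target library at 33 °C single turnover.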

Row | Sequence | pre-steady-state target cleavage rate
1 | UCCUGGUUCAGGUUGCAUAGUAUUUAGUUA | 0.21 ± 0.023
2 | UCCUGCUACAGCUUGCACAGUAUUUAGUUA | 0.157 ± 0.015
3 | UCCUGGUACAGGAUGCAUAGUAUUUAGUAA | 0.172 ± 0.021
4 | UCCUGGAUGAGCUUGCAUUGUAUUAAGUUA | 0.0879 ± 0.017
5 | UCCUGGUACAGCUUGCAUAGUAUUUAUGUUA | 0.147 ± 0.036
6 | UCCUGGAACAGCUUGCAUAGUAAAUAGUUA | 0.153 ± 0.021
7 | UCCUGCAACAGCUUGGAUAGUAUUUAGUUA | 0.251 ± 0.011
8 | UCCUGGAUCAGCUUGCAUAGAAUUUAGUUA | 0.0368 ± 0.0086
9 | UCCUGGAUCUAGCUUGCAUAGUAUUUAGUUA | 0.193 ± 0.021
10 | UCCUGCUUCAGCUUGCAUAGUAUUUAGUAA | 0.224 ± 0.025
11 | UCCUCCUACAGCUCUGCAUAGUAUUUAGUUA | 0.276 ± 0.014
12 | UCCUGGAUCAGAUUGCAUAGUAUUUAGUUA | 0.205 ± 0.013
13 | UCCUGGAUCAGGAUGCAUAGUAUUUAGUUA | 0.156 ± 0.012
14 | UCCUCCUACAGCUAGCAUACUAUUUAGUUA | 0.0706 ± 0.011
15 | UCCUGGUAGAGCUUGCAUAGUAUAUAGUUA | 0.207 ± 0.027
16 | UCCUGGAUGUCCUUGCAUACUAUUUAGUUA | 0.0324 ± 0.01
17 | UCCUGGUACAGCAUGCAUACUAUUUAGUUA | 0.139 ± 0.031
18 | UCCUGCAUGAGCUUGCAUAGUAUUUAGUAA | 0.234 ± 0.024
19 | UCCUGGAACAGCUAGCAUAGUAUUUAGUUA | 0.242 ± 0.019
20 | UCCUGGAUCAGCUUGCAUAGUAUUUAGAAA | 0.138 ± 0.022

Row | Sequence | pre-steady-state target cleavage rate
21 | UCCUGCUACAGCUAGCAUAGUAAUUAGUUA | 0.284 ± 0.026
22 | UCCUGCUACAGCGUGCAUAGUAUUUAGUUA | 0.296 ± 0.02
23 | UCCUGGAUGUCCUUCGCAUAGUAUUUAGUUA | 0.0676 ± 0.015
24 | UCCUCCUACAGCUUGCUUACUAUUUAGUUA | 0.089 ± 0.011
25 | UCCUGGAACAGCUAGCUUAGUAUUUAGUUA | 0.186 ± 0.015
26 | UCCUGCUAGAGCUAGCAUAGUAUUUAGUUA | 0.237 ± 0.031
27 | UCCUCCUACAGCUUGGUUAGUAUUUAGUUA | 0.269 ± 0.016
28 | UCCUGGAUCAGCCUGCAUAGUAUUUAGUUA | 0.244 ± 0.026
29 | UCCUGCUACAGCUAGCAUUGUAUUUAGUUA | 0.225 ± 0.019
30 | UCCUGGAACAGCUUGCAUAGUAUGUAGUUA | 0.206 ± 0.034
31 | UCCUCCUACAGCAUGCAUAGUAUUUAGUAA | 0.231 ± 0.019
32 | UCCUGCUACAGCUUGCAUAGUAUUUAGUUG [g2:g25:cont:t1G] | 0.145 ± 0.013
33 | UCCUGGUACAGCUAGCAUAGUAUUUAGUAA | 0.201 ± 0.022
34 | UCCUGGAACAUCUUGCAUAGUAUUUAGUUA | 0.244 ± 0.013
35 | UCCUGCAACAGCUUGCAAAGUAUUUAGUUA | 0.166 ± 0.012
36 | UCCUGGUACAGCAUGCAUAGUAAUUAGUUA | 0.193 ± 0.025
37 | UCCUGGUACAGCUGUGCAUAGUAUUUAGUUA | 0.238 ± 0.019
38 | UCCUGGAUGAGCUUGCACAGUAUUUAGUUA | 0.172 ± 0.014
39 | UCCUGGAACAGCUUGCAUAGUAUUAGUUA | 0.199 ± 0.016

Same assay, conditions: auxiliary factor: none (no GTSF1)

Row | Sequence | pre-steady-state target cleavage rate
40 | UCCUGGUUCAGGUUGCAUAGUAUUUAGUUA | 0.0182 ± 0.005
41 | UCCUGCUACAGCUUGCACAGUAUUUAGUUA | 0.00803 ± 0.0023
42 | UCCUGGUACAGGAUGCAUAGUAUUUAGUAA | 0.00595 ± 0.002
43 | UCCUGGAUGAGCUUGCAUUGUAUUAAGUUA | 0.00381 ± 0.0027
44 | UCCUGGUACAGCUUGCAUAGUAUUUAUGUUA | 0.0114 ± 0.0044
45 | UCCUGGAACAGCUUGCAUAGUAAAUAGUUA | 0.0034 ± 0.0027
46 | UCCUGCAACAGCUUGGAUAGUAUUUAGUUA | 0.00806 ± 0.0021
47 | UCCUGGAUCAGCUUGCAUAGAAUUUAGUUA | 0.00356 ± 0.002
48 | UCCUGGAUCUAGCUUGCAUAGUAUUUAGUUA | 0.00722 ± 0.0025
49 | UCCUGCUUCAGCUUGCAUAGUAUUUAGUAA | 0.00397 ± 0.002
50 | UCCUCCUACAGCUCUGCAUAGUAUUUAGUUA | 0.00692 ± 0.0018
51 | UCCUGGAUCAGAUUGCAUAGUAUUUAGUUA | 0.00667 ± 0.002
52 | UCCUGGAUCAGGAUGCAUAGUAUUUAGUUA | 0.00724 ± 0.0018
53 | UCCUCCUACAGCUAGCAUACUAUUUAGUUA | 0.0031 ± 0.0022
54 | UCCUGGUAGAGCUUGCAUAGUAUAUAGUUA | 0.00638 ± 0.0021
55 | UCCUGGAUGUCCUUGCAUACUAUUUAGUUA | 0.00339 ± 0.0025
56 | UCCUGGUACAGCAUGCAUACUAUUUAGUUA | 0.00694 ± 0.003
57 | UCCUGCAUGAGCUUGCAUAGUAUUUAGUAA | 0.00554 ± 0.0022
58 | UCCUGGAACAGCUAGCAUAGUAUUUAGUUA | 0.00629 ± 0.0023
59 | UCCUGGAUCAGCUUGCAUAGUAUUUAGAAA | 0.00292 ± 0.0023

Row | Sequence | pre-steady-state target cleavage rate
60 | UCCUGCUACAGCUAGCAUAGUAAUUAGUUA | 0.0047 ± 0.003
61 | UCCUGCUACAGCGUGCAUAGUAUUUAGUUA | 0.00602 ± 0.0024
62 | UCCUGGAUGUCCUUCGCAUAGUAUUUAGUUA | 0.00538 ± 0.0022
63 | UCCUCCUACAGCUUGCUUACUAUUUAGUUA | 0.00298 ± 0.0026
64 | UCCUGGAACAGCUAGCUUAGUAUUUAGUUA | 0.0065 ± 0.0023
65 | UCCUGCUAGAGCUAGCAUAGUAUUUAGUUA | 0.00417 ± 0.0027
66 | UCCUCCUACAGCUUGGUUAGUAUUUAGUUA | 0.00996 ± 0.0021
67 | UCCUGGAUCAGCCUGCAUAGUAUUUAGUUA | 0.0068 ± 0.0031
68 | UCCUGCUACAGCUAGCAUUGUAUUUAGUUA | 0.007 ± 0.0024
69 | UCCUGGAACAGCUUGCAUAGUAUGUAGUUA | 0.00343 ± 0.003
70 | UCCUCCUACAGCAUGCAUAGUAUUUAGUAA | 0.00366 ± 0.0021
71 | UCCUGCUACAGCUUGCAUAGUAUUUAGUUG [g2:g25:cont:t1G] | 0.0083 ± 0.0024
72 | UCCUGGUACAGCUAGCAUAGUAUUUAGUAA | 0.00371 ± 0.0023
73 | UCCUGGAACAUCUUGCAUAGUAUUUAGUUA | 0.0108 ± 0.0028
74 | UCCUGCAACAGCUUGCAAAGUAUUUAGUUA | 0.00683 ± 0.0024
75 | UCCUGGUACAGCAUGCAUAGUAAUUAGUUA | 0.013 ± 0.0032
76 | UCCUGGUACAGCUGUGCAUAGUAUUUAGUUA | 0.0118 ± 0.0046
77 | UCCUGGAUGAGCUUGCACAGUAUUUAGUUA | 0.00869 ± 0.0031
78 | UCCUGGAACAGCUUGCAUAGUAUUAGUUA | 0.0037 ± 0.0023
